# Compound activity as filed in PubChem.
# Only some compounds are listed: those with a hit (about 3% of all), similar ones and a draw of the others.
# TRAIL sens C8: caspase-8 TRAIL sensitization. NB7+C8 cells + TRAIL, ATPlite viability luminescence. inhibition (viability loss, TRAIL sensitization), % at 10 µM. 360,000 tested, 1% active. AID 624354;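 active = compounds causing at least 50% loss of cell viability in the single-dose screen, relative to plate controls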
# SENP6 inh: SENP6 protease inhibition. inhibition, % at 10 µM. Recombinant SENP6 catalytic domain, aminoluciferin luminescence. Q9GZR1. AID 2599. 330,000 tested, 1.8% active;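 active = inhibition above about 50% at the single tested dose, limit read from the data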;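 note: plate controls were DMSO wells with enzyme for no effect and DMSO wells lacking enzyme for full effect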
# SENP8 block-1: SENP8 protease inhibition; inhibition, % at 10 µM; Q96LD8; purified SENP8, Z-RLRGG-aminoluciferin cleavage, luminescence; 330,000 tested, 1.2% active; in the data active = inhibition above about 50%
# Target sequence (Q96LD8 whole entry, looked up): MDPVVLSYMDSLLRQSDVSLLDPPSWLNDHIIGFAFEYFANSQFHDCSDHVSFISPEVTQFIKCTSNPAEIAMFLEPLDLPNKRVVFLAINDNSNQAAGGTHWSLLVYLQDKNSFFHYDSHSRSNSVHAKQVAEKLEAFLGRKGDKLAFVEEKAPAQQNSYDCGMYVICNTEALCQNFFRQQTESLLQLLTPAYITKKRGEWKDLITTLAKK
# SENP8 block-2: SENP8 (human) protease inhibition | recombinant SENP8, Nedd8 substrate fluorescence | 360,000 tested, 0.64% active | inhibition, % at 20 µM; in the data active = inhibition mostly above about 40%, no sharp cut-off; inactive = mostly below about 27%
# SENP7 block: inhibitors of human SENP7 protease. recombinant SENP7, Z-RLRGG-aminoluciferin luminescence, 40 min. 330,000 tested, 1.5% active. Q9BQF6. inhibition, % at 5 µM;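 active = inhibition above about 50% at the single test dose, limit read from the data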;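 note: plate controls were DMSO with enzyme for no effect and no enzyme buffer wells for full effect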
# Target sequence (Q9BQF6 706-1050 limits assumed): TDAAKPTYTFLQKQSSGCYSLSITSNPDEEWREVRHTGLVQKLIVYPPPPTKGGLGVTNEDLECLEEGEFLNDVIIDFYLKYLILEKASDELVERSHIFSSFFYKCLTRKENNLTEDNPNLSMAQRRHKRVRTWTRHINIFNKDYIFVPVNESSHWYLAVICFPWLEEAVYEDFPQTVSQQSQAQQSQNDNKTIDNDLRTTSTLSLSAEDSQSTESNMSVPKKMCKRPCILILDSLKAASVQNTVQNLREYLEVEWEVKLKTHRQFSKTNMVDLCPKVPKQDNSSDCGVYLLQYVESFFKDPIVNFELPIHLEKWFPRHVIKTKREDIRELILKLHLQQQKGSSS
# PPC-1+TRAIL kill: PPC-1 cancer cell killing with TRAIL present | PPC-1 cells + TRAIL, ATPLite viability luminescence | cell killing (% activity), % at 4 µM or 5 µM | 220,000 tested, 0.41% active;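 active = cell killing above 50% in the first pass at 4 µM, then a duplicate retest at 5 µM averaging 50% or more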;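 note: plate controls were cells with TRAIL plus DMSO for no effect and medium-only wells lacking cells for full effect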
# SENP8 conf: confirmation of human SENP8 protease inhibitors; shares compounds with SENP7 block; Recombinant SENP8, Z-RLRGG-aminoluciferin luminescence, 60 min; 6,200 tested, 40% active; inhibition, % at 12.5 µM; AID 488912;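 active = mean inhibition across replicates above about 50%, limit read from the data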
# SENP6 confirm: confirmation of human SENP6 protease inhibitors; shares compounds with SENP7 block; inhibition, % at 12.5 µM; recombinant SENP6, Z-RLRGG-aminoluciferin luminescence; 6,200 tested, 58% active; AID 488915
# SENP7 conf: confirmation of human SENP7 protease inhibitors | inhibition, % at 12.5 µM | 6,200 tested, 69% active | shares compounds with SENP7 block | recombinant SENP7, Z-RLRGG-aminoluciferin luminescence, 40 min
# Casp3 select: selectivity test for SENP inhibitors: human caspase-3 inhibition | shares compounds with SENP7 block | purified caspase-3, Z-DEVD-aminoluciferin luminescence, 60 min | inhibition, % at 12.5 µM | 6,200 tested, 60% active;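 active = mean inhibition above about 50%, limit read from the data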;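 note: plate controls were enzyme with DMSO for no effect and wells without caspase-3 for full effect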
# Luc interf: interferes with luciferase luminescence in SENP counter-screen | shares compounds with SENP7 block | Pre-incubated SENP8/Z-RLRGG-aminoluciferin, luciferase luminescence interference | inhibition, % at 12.5 µM | 6,200 tested, 39% active;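 active = mean inhibition above about 50% when retested at one dose, limit read from the data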;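 note: plate controls were DMSO wells with completed reaction for no effect and substrate without enzyme for full effect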
# Starred values were filed as active, the others as inactive; · = no result shown.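 Rule for the calls, unless noted: active = mean inhibition above about 50% in the one-dose retest (limit read from the data); inactive = the rest.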
SMILES,TRAIL sens C8,SENP6 inh,SENP8 block-1,SENP8 block-2,SENP7 block,PPC-1+TRAIL kill,SENP8 conf,SENP6 confirm,SENP7 conf,Casp3 select,Luc interf
Cc1c(Cl)ccc2c(C(N)=O)cc(-c3ccccn3)nc12,-10,-3,-3,-33,5,8,·,·,·,·,·
CN1C(=O)C(CC(=O)O)S/C1=N\N=C\c1ccc(O)cc1O (centres undefined),-5,61*,28,-42,41,15,34,33,74*,80*,40
CCC(=O)Oc1ccc(-c2cnc3ccccc3n2)cc1,13,94*,89*,-26,94*,32,-15,92*,101*,88*,38
COc1nc(C)ccc1-c1noc(-c2cccs2)n1,21,62*,49,-15,70*,15,3,48,84*,41,14
CCCn1nnc2ccccc2c1=O,-11,-13,-4,24,3,10,·,·,·,·,·
O=C(Nc1ccnc(=O)[nH]1)c1sc2ccccc2c1Cl,1,74*,52*,-78,54*,18,2,-2,7,11,4
Oc1cccc(/C=N/N2CCCCC2)c1O,4,-14,-17,22,-9,·,·,·,·,·,·
CCCOC(=O)c1c(-c2ccccc2)nc(CC)c(C(=O)SCC)c1CCC,-8,13,7,2,-3,·,·,·,·,·,·
COC(=O)/N=C(/Cc1ccc(OC)cc1)c1ccc(OC)cc1,-18,96*,92*,6,94*,·,97*,97*,102*,96*,90*
Cc1ccc(C(OC(=O)c2ccco2)C(=O)NC(C)(C)C)cc1 (centres undefined),-9,-13,-5,10,4,·,·,·,·,·,·
COC(=O)c1ccccc1NC(=S)NC(=O)c1ccc2c(c1)OCO2,11,5,0,-394,-6,·,·,·,·,·,·
COc1ccc(C2=C(N)c3ccccc3C2=O)cc1,47,54*,37,23,-26,39,52*,49,83*,73*,8
Nc1cccc2c1C(=O)N(CCOc1ccc(F)cc1)C2=O,-18,68*,49,-321,55*,·,55*,48,85*,53*,5
O=c1[nH]c2ccccc2nc1/C=C/c1ccccc1,34,10,56*,-395,56*,18,14,27,49,42,16
Cc1cc(C)c2nc(NNC(=O)c3ccc(S(=O)(=O)N4CC(C)CC(C)C4)cc3)sc2c1 (centres undefined),32,-13,6,-22,-6,6,·,·,·,·,·
Nc1ncccc1OCc1ccc(Cl)c(Cl)c1,3,75*,70*,31,81*,-10,79*,79*,94*,75*,81*
COc1ccc(-c2cc(NC=O)c3ncc(-c4ccc(OC)c(OC)c4)n3c2)cc1,10,·,·,-419,·,·,·,·,·,·,·
c1cncc(-c2nc(-c3ccc4c(c3)OCCO4)cs2)c1,38,79*,80*,-97,83*,·,3,81*,97*,72*,80*
Cc1c(C(=O)C(=O)N2CC=C(c3ccccc3)CC2)c2ccccc2n1C,-6,-1,-4,3,-4,16,·,·,·,·,·
COC(=O)c1ccc(NC(=O)Nc2ccc(F)cc2)cc1,14,68*,46,6,49,27,42,42,80*,48,62*
Cc1cccc(C(=O)N2CCCCCC2)c1,-3,-20,-8,5,-11,0,·,·,·,·,·
CS(=O)(=O)c1ccc2nc(NC(=O)c3ccccc3)sc2c1,37,88*,78*,-42,88*,·,14,80*,94*,88*,24
COc1cc(NC(=O)Nc2nnc([C@H]3C[C@H](O)[C@@H](CO)O3)s2)cc(OC)c1OC,8,·,·,6,·,·,·,·,·,·,·
Cc1ccccc1NC(=O)CSc1ccc(-c2cccnc2)nn1,14,-6,-1,2,5,·,·,·,·,·,·
O=C(Nc1ccc(NC(=O)C2CC2)cn1)c1ccccc1,50*,65*,32,10,45,·,55*,53*,77*,84*,8
SMILES,TRAIL sens C8,SENP6 inh,SENP8 block-1,SENP8 block-2,SENP7 block,PPC-1+TRAIL kill,SENP8 conf,SENP6 confirm,SENP7 conf,Casp3 select,Luc interf
CCCN1CNC(=S)N(CC2CCCO2)C1 (centres undefined),-10,18,-1,3,8,37,·,·,·,·,·
O=c1c2ccccc2c(C=NCc2ccccn2)c(O)n1-c1ccccc1Cl,-6,7,-5,4,9,-15,·,·,·,·,·
C/C(=N\NC(=O)c1cccc(Cl)c1)C1C(=O)c2ccccc2C1=O,11,97*,92*,26,74*,1,5,97*,101*,88*,81*
Cc1ccc(S(=O)(=O)Oc2ccccc2/C=N/NC(N)=S)cc1,23,-2,-4,15,70*,-26,6,6,-7,-3,-2
Cc1ccc(NC(=O)c2ccc3c(c2)OCO3)cc1Cl,23,69*,40,12,63*,·,14,50*,88*,49,10
O=C(NNC(=O)c1ccc(-c2ccccc2)cc1)c1ccccc1,4,-5,30,10,62*,11,34,41,82*,80*,47
CN1CCN(C(=S)c2cn(Cc3ccc(Br)cc3)c3ccccc23)CC1,-9,-11,1,16,8,22,·,·,·,·,·
O=C(Nc1ccc(CSc2ccccc2)cc1)c1ccccc1,-4,19,12,5,59*,8,11,12,2,2,0
CSc1nc(/C=C2\C=Nc3ccccc32)c(O)n1C,7,73*,54*,-5,52*,23,76*,74*,89*,71*,65*
Nc1ccccc1C(=O)/C=C/c1ccc2c(c1)OCO2,28,84*,66*,-7,94*,28,90*,81*,93*,55*,73*
Cc1cccc(C(=O)Nc2sc(-c3ccccc3)cc2C(=O)O)c1,4,85*,65*,-432,0,18,78*,75*,72*,16,84*
